The source made the active and inactive calls. How the source made its calls: active means hit-call score of the fitted dose curve at least 0.9, where 1 is the maximum; inactive means score below 0.9.
Tests used:
Conditions in all cases: mRNA level, 48 h; actives raise or lower the signal
[1] = read-out: CYP4A11 (gene 1579); assay: LTEA_HepaRG_CYP4A11: Life Technologies and Expression Analysis (LTEA) Assay for CYP4A11 using HepaRG (AID 2283486)
Method in brief: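 HepaRG, 48 h chem exposure, 8 conc (100 uM top, half-log), 0.5% DMSO vehicle; qRT-PCR readout, housekeeping-gene normalized; bidirectional curve fit vs DMSO baseline.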

[2] = read-out: Cytochrome P450 3A4 (Homo sapiens) (UniProt P08684); assay: LTEA_HepaRG_CYP3A4: Life Technologies and Expression Analysis (LTEA) Assay for CYP3A4 using HepaRG (AID 2283487)
Method in brief: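 Differentiated HepaRG cells in serum-free induction medium exposed in duplicate for 48 h to 8 half-log concentrations up to 100 uM in 0.5% DMSO. CYP3A4 mRNA measured by qRT-PCR normalized to ACTB, GAPDH and POLR2A; bidirectional fit versus DMSO.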

[3] = read-out: DNA damage-inducible transcript 3 (DDIT3), DDIT3 (gene 1649); assay: LTEA_HepaRG_DDIT3: Life Technologies and Expression Analysis (LTEA) Assay for DNA damage-inducible transcript 3 (DDIT3) using HepaRG (AID 2283488)
Method in brief: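 Differentiated human HepaRG cells in serum-free induction medium were exposed in duplicate for 48 h to 8 concentrations (top 100 uM, half-log steps, 0.5% DMSO). DDIT3 mRNA measured by TaqMan qRT-PCR, normalized to ACTB/GAPDH/POLR2A; bidirectional fit versus DMSO.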

[4] = read-out: Pro-epidermal growth factor (Homo sapiens) (UniProt P01133); assay: LTEA_HepaRG_EGF: Life Technologies and Expression Analysis (LTEA) Assay for Epidermal growth factor (EGF) using HepaRG (AID 2283489)
Method in brief: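 HepaRG, 48 h dosing, 100 uM top, half-log x8, 0.5% DMSO. Readout: TaqMan qRT-PCR (Fluidigm array), housekeeping-normalized. Gain or loss of signal fit vs DMSO.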

[5] = read-out: Early growth response protein 1 (EGR1) transcription factor, EGR1 (gene 1958); assay: LTEA_HepaRG_EGR1: Life Technologies and Expression Analysis (LTEA) Assay for Early growth response protein 1 (EGR1) transcription factor using HepaRG (AID 2283490)
Method in brief: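 Differentiated HepaRG cells in serum-free induction medium exposed 48 hours, duplicate, to 8 half-log concentrations up to 100 uM in 0.5% DMSO. EGR1 mRNA measured by TaqMan qRT-PCR, normalized to ACTB, GAPDH, POLR2A; bidirectional fit versus DMSO.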

[6] = read-out: Ezrin (EZR), EZR (gene 7430); assay: LTEA_HepaRG_EZR: Life Technologies and Expression Analysis (LTEA) Assay for Ezrin (EZR) using HepaRG (AID 2283491)
Method in brief: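 Differentiated human HepaRG cells, 48 h after plating, were exposed in serum-free induction medium for 48 hours to eight half-log concentrations up to 100 uM in 0.5% DMSO. EZR mRNA was measured by TaqMan qRT-PCR, normalized to ACTB, GAPDH and POLR2A, and fitted bidirectionally against DMSO.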

[7] = read-out: Cytochrome P450 3A7 (Homo sapiens) (UniProt P24462); assay: LTEA_HepaRG_CYP3A7: Life Technologies and Expression Analysis (LTEA) Assay for CYP3A7 using HepaRG (AID 2283492)
Method in brief: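 Human HepaRG liver cells, 48 h post-plating, switched to serum-free induction medium and exposed in duplicate for 48 h. Dosing: 100 uM top, half-log dilutions, 8 points, 0.5% DMSO vehicle. Read-out: CYP3A7 mRNA, gain or loss fitted against DMSO baseline.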

[8] = read-out: CYP3A5 (gene 1577); assay: LTEA_HepaRG_CYP3A5: Life Technologies and Expression Analysis (LTEA) Assay for CYP3A5 using HepaRG (AID 2283493)
Method in brief: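 Differentiated HepaRG cells in serum-free induction medium were dosed 48 h with test chemicals (8-point half-log series, top 100 uM, 0.5% DMSO, duplicate). CYP3A5 mRNA measured by qRT-PCR, normalized to ACTB, GAPDH, POLR2A; bidirectional fit versus DMSO.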

[9] = read-out: Fatty Acid-Binding Protein 1 (FABP1), FABP1 (gene 2168); assay: LTEA_HepaRG_FABP1: Life Technologies and Expression Analysis (LTEA) Assay for Fatty Acid-Binding Protein 1 (FABP1) using HepaRG (AID 2283494)
Method in brief: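 Differentiated human HepaRG cells exposed 48 h in serum-free induction medium to eight half-log concentrations up to 100 uM (0.5% DMSO), duplicate. FABP1 mRNA by qRT-PCR, normalised to ACTB, GAPDH, POLR2A; bidirectional fitting against DMSO.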

[10] = read-out: Cytochrome P450 4A22 (Homo sapiens) (UniProt Q5TCH4); assay: LTEA_HepaRG_CYP4A22: Life Technologies and Expression Analysis (LTEA) Assay for Cytochrome P450 4A22 (CYP4A22) using HepaRG (AID 2283495)
Method in brief: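 Readout is CYP4A22 transcript induction or loss, quantified by qRT-PCR and normalized to ACTB, GAPDH and POLR2A. Human HepaRG cells receive test chemicals for 48 h at eight half-log concentrations from 100 uM in 0.5% DMSO.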

[11] = read-out: Cytochrome P450 7A1 (Homo sapiens) (UniProt P22680); assay: LTEA_HepaRG_CYP7A1: Life Technologies and Expression Analysis (LTEA) Assay for Cytochrome P450 7A1 (CYP7A1) using HepaRG (AID 2283496)
Method in brief: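 Gene expression endpoint in human HepaRG liver cells treated for 48 h with test chemicals (up to 100 uM, 0.5% DMSO). Values come from bidirectional concentration-response fitting versus DMSO.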

[12] = read-out: Glutathione S-Transferase (GSTA2), GSTA2 (gene 2939); assay: LTEA_HepaRG_GSTA2: Life Technologies and Expression Analysis (LTEA) Assay for Glutathione S-Transferase (GSTA2) using HepaRG (AID 2283497)
Method in brief: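 Differentiated human HepaRG cells were exposed in duplicate for 48 h in serum-free induction medium, 8 points from 100 uM top in half-log steps, 0.5% DMSO. GSTA2 mRNA was measured by TaqMan qRT-PCR, normalized to ACTB, GAPDH and POLR2A; bidirectional fit versus DMSO.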

[13] = read-out: Glutamate-cysteine ligase catalytic (GCLC), GCLC (gene 2729); assay: LTEA_HepaRG_GCLC: Life Technologies and Expression Analysis (LTEA) Assay for Glutamate-cysteine ligase catalytic (GCLC) using HepaRG (AID 2283498)
Method in brief: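 Differentiated HepaRG cells exposed 48 h in serum-free induction medium, eight-point half-log series topping at 100 uM in 0.5% DMSO, duplicates. GCLC mRNA by qRT-PCR normalized to ACTB, GAPDH and POLR2A, fitted bidirectionally versus DMSO.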

[14] = read-out: growth arrest and DNA damage 45 (GADD45G), GADD45G (gene 10912); assay: LTEA_HepaRG_GADD45G: Life Technologies and Expression Analysis (LTEA) Assay for growth arrest and DNA damage 45 (GADD45G) using HepaRG (AID 2283499)
Method in brief: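 Gain or loss of GADD45G mRNA, quantified by TaqMan qRT-PCR against three housekeeping genes, is fitted in both directions relative to 0.5% DMSO. Human HepaRG cultures receive test chemical for 48 h at up to 100 uM.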

[15] = read-out: Glutamate-cysteine ligase regulatory (GCLM), GCLM (gene 2730); assay: LTEA_HepaRG_GCLM: Life Technologies and Expression Analysis (LTEA) Assay for Glutamate-cysteine ligase regulatory (GCLM) using HepaRG (AID 2283500)
Method in brief: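 Differentiated human HepaRG cells exposed 48 h in serum-free induction medium to 8-point half-log concentrations (top 100 uM, 0.5% DMSO), in duplicate. GCLM mRNA quantified by qRT-PCR, normalized to ACTB, GAPDH, POLR2A; bidirectional fitting versus DMSO.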

[16] = read-out: Glutathione S-transferase M3 (GSTM3), GSTM3 (gene 2947); assay: LTEA_HepaRG_GSTM3: Life Technologies and Expression Analysis (LTEA) Assay for Glutathione S-transferase M3 (GSTM3) using HepaRG (AID 2283501)
Method in brief: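 HepaRG, plated 48 h, then serum-free induction medium; test chemical 48 h, duplicate; 100 uM top, half-log x8, 0.5% DMSO. Read-out: GSTM3 mRNA (TaqMan qRT-PCR, Fluidigm array). Bidirectional fit vs DMSO.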

[17] = read-out: Heat shock 70 kDa protein 1 (HSPA1A), gene 3303; assay: LTEA_HepaRG_HSPA1A: Life Technologies and Expression Analysis (LTEA) Assay for Heat shock 70 kDa protein 1 (HSPA1A) using HepaRG (AID 2283502)
Method in brief: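 Differentiated human HepaRG cells in serum-free induction medium were exposed in duplicate for 48 h to eight concentrations (top 100 uM, half-log steps, 0.5% DMSO). HSPA1A mRNA was quantified by qRT-PCR, normalized to ACTB, GAPDH and POLR2A, and fitted bidirectionally against DMSO.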

[18] = read-out: Hypoxia-inducible factor 1-alpha (Homo sapiens) (UniProt Q16665); assay: LTEA_HepaRG_HIF1A: Life Technologies and Expression Analysis (LTEA) Assay for Hypoxia-inducible factor 1 (HIF1A) Trancription factor using HepaRG (AID 2283503)
Method in brief: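 HepaRG, 48 h exposure, 8-pt half-log series from 100 uM, 0.5% DMSO vehicle, duplicates. Readout: HIF1A transcript by qRT-PCR (Fluidigm array), housekeeping-normalised. Bidirectional curve fit vs DMSO baseline.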

[19] = read-out: 3-Hydroxy-3-Methylglutaryl-CoA Synthase 2 (HMGCS2), HMGCS2 (gene 3158); assay: LTEA_HepaRG_HMGCS2: Life Technologies and Expression Analysis (LTEA) Assay for 3-Hydroxy-3-Methylglutaryl-CoA Synthase 2 (HMGCS2) using HepaRG (AID 2283504)
Method in brief: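 HepaRG, plated 48 h then switched to serum-free induction media; cmpd 8-pt, max 100 uM, 1/2-log, 0.5% DMSO, n=2, 48 h. HMGCS2 mRNA by Fluidigm TaqMan qRT-PCR, ACTB/GAPDH/POLR2A norm; bidirectional fit vs DMSO.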

[20] = read-out: HGF (gene 3082); assay: LTEA_HepaRG_HGF: Life Technologies and Expression Analysis (LTEA) Assay for Hepatocyte Growth Facto (HGF) using HepaRG (AID 2283505)
Method in brief: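 Read-out is HGF transcript level by qRT-PCR, normalized to three housekeeping genes, fitted bidirectionally against 0.5% DMSO vehicle. Human HepaRG cells received test chemicals for 48 h at up to 100 uM.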

Measured: AC50

Cytochrome P450 3A7 (Homo sapiens), sequence (P24462 whole entry, looked up): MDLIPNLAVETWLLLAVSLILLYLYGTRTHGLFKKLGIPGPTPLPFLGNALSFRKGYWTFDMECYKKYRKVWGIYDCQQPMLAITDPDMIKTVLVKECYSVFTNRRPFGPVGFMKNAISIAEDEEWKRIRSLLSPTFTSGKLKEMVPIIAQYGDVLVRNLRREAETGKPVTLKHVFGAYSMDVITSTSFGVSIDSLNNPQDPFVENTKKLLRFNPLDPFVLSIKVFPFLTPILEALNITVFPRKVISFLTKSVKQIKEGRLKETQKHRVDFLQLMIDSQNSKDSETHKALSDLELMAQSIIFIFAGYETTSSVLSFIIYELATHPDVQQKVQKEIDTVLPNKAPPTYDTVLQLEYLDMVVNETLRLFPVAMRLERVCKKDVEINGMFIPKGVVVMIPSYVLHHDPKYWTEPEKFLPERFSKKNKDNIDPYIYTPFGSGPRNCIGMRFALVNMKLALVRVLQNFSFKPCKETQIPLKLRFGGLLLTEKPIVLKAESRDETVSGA
Hypoxia-inducible factor 1-alpha (Homo sapiens), sequence (Q16665 whole entry, looked up): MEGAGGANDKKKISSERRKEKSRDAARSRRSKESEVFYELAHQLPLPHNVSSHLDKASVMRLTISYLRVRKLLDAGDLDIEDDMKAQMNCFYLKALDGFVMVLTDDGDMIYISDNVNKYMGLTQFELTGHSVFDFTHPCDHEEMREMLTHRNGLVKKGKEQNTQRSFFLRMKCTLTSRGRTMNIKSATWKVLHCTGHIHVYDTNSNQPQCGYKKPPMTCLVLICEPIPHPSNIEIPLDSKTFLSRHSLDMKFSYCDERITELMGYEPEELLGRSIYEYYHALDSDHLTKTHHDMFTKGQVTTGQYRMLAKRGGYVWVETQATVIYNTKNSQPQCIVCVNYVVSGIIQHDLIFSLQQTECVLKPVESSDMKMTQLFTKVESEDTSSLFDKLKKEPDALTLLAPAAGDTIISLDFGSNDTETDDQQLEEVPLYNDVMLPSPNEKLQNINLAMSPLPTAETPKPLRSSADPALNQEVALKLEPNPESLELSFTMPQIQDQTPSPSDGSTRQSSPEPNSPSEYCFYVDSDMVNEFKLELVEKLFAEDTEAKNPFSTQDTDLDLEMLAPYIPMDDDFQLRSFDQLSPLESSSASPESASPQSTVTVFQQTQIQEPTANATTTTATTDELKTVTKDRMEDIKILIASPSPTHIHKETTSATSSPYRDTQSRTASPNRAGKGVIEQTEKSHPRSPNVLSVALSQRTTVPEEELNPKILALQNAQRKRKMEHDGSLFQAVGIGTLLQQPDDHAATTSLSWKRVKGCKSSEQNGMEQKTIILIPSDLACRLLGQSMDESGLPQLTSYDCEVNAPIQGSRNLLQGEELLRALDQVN
Cytochrome P450 3A4 (Homo sapiens), sequence (P08684 whole entry, looked up): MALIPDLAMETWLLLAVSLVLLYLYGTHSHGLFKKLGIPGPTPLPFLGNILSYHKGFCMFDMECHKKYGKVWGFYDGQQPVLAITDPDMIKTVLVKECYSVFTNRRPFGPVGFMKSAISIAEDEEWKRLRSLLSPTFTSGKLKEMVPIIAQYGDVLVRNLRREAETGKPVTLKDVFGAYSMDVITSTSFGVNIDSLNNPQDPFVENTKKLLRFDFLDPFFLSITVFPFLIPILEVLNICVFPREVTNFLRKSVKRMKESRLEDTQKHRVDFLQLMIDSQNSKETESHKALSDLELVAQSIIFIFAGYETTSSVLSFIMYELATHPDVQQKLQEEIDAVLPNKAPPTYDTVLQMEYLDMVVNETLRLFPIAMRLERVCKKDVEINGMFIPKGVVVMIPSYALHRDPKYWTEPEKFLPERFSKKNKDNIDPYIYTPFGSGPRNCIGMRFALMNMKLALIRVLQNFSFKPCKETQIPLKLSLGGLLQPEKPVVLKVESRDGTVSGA

Oc1ccc2ccc3cccc4ccc1c2c34
active: [11] 50 µM
inactive: all other assays above

OCCCl
inactive: all assays above

CCCCCOC(=O)c1ccccc1C(=O)OCCCCC
active: [1] 50 µM | [10] 79.7 µM
inactive: all other assays above

CCCCCCCCOC(=O)c1ccc(C(=O)OCCCCCCCC)c(C(=O)OCCCCCCCC)c1
inactive: all assays above

C=CCc1ccc2c(c1)OCO2
inactive: all assays above

CO[C@@H]1[C@H](OC(=O)NC(=O)CCl)CC[C@]2(CO2)[C@H]1[C@@]1(C)O[C@@H]1CC=C(C)C
active: [9] 1.96 µM
inactive: all other assays above

Brc1ccc(Oc2ccccc2)cc1
inactive: all assays above

— PubChem BioAssay (EPA / NIEHS)
